Measurements from PubChem BioAssay.
Active and inactive are the calls of the source.

Tests used:
Albumin (Bos taurus) = Albumin (Bos taurus) (UniProt P02769); experiment: compounds binding labelled BSA control protein – biochemical, small-molecule microarray, Alexa647 label, 635/667 nm fluorescence, artefact control for SMM control protein annotation, profiling panel (AID 1118); details: BSA-A647 binding, fluorescence 635 nm, higher = more signal;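 further: score merges 667 nm emission intensity and signal-to-noise per printed compound spot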
Chain of Albumin (Bos taurus) (P02769 whole entry, looked up): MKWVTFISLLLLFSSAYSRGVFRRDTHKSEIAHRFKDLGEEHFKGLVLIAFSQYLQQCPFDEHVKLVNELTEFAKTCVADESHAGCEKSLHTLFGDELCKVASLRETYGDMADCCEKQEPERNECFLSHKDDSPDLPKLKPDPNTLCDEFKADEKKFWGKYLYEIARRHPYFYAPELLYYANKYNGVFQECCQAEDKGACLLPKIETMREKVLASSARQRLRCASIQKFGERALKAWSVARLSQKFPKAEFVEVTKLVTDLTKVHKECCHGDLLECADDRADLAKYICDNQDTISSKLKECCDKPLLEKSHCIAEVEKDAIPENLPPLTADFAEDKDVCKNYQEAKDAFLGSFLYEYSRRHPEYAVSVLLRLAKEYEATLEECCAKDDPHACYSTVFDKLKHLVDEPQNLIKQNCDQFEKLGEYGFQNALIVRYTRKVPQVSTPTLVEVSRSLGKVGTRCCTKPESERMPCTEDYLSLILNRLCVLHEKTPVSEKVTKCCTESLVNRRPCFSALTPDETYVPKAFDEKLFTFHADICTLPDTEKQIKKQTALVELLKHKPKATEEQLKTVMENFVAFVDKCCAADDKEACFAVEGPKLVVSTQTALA

[1] = probe aXIP binding to arrayed compounds – biochemical, NeuroSMM set, 635/667 nm fluorescence, primary screen (AID 1119); details: small-molecule microarray, higher = more signal, called active from +8 up or from −8 down;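 further: probe is the protein aXip251-270 applied at 1 µg/mL to compound-printed slides; binding of probe to printed compounds measured as 667 nm fluorescence plus signal to noise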
[2] = probe aNOTCH3 binding on compound microarray – biochemical, small-molecule microarray, 635/667 nm fluorescence, primary screen (AID 1120); details: higher = more signal;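 further: probe is a biotin-tagged antibody raised against NOTCH3 rather than NOTCH3 protein; score merges spot fluorescence near 667 nm with spot signal to noise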
[3] = probe aNOTCH2 binding on compound microarray – biochemical, small-molecule microarray, 635/667 nm fluorescence, primary screen (AID 1121); details: higher = more signal;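 further: score merges feature fluorescence read at 667 nm with its signal to noise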
[4] = molecular target: Carbonic anhydrase 2 (Homo sapiens) (UniProt P00918); experiment: compounds binding carbonic anhydrase 2 – biochemical, small-molecule microarray, Alexa647-labelled CAII, profiling panel (AID 1122); details: CAII-A647 binding fluorescence, higher = more signal
[5] = COS7 lysate on small-molecule microarray, probe aHis, 635 nm (AID 1123); details: COS7 cell lysate, fluorescence, higher = more signal;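 further: z-score combines 667nm fluorescence intensity with signal-to-noise per printed compound spot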
[6] = probe aLAP1 signal on lysate-treated microarray – cell lysate, small-molecule microarray, COS7 lysate, primary screen (AID 1124); details: probe aLAP1, fluorescence, higher = more signal;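 further: lysate comes from COS7 cells expressing LAP1 and is applied at 0.3 µg/mL; score merges spot fluorescence near 667 nm with signal-to-noise over triplicate slides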
Sam68 (KHDRBS1) = experiment: compounds binding KHDRBS1 protein – biochemical, small-molecule microarray, 635 nm fluorescence, primary screen (AID 1125); details: higher = more signal;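 further: score merges 667 nm channel intensity with signal to noise over triplicate slides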
[7] = test system: Chordin-like protein 2 (CHRDL2); experiment: compounds binding chordin-like 2 – biochemical, small-molecule microarray, 635 nm fluorescence, primary screen (AID 1126); details: fluorescence 635 nm, higher = more signal;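 further: printed compound slides probed with Chrdl2 protein at 4 µg/mL for 1 h at 4 C; score merges 667 nm emission intensity with signal to noise over three replicate slides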
[8] = molecular target: Concanavalin-A (Canavalia ensiformis) (UniProt P02866); experiment: compounds binding concanavalin A lectin – biochemical, small-molecule microarray, Alexa647 label, 635 nm, artefact control for SMM control protein annotation, primary screen (AID 1127); details: ConA-A647 binding fluorescence, higher = more signal;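 further: z combines 667 nm emission intensity with signal-to-noise across three replicate slides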
Chain of Concanavalin-A (Canavalia ensiformis) (P02866 whole entry, looked up): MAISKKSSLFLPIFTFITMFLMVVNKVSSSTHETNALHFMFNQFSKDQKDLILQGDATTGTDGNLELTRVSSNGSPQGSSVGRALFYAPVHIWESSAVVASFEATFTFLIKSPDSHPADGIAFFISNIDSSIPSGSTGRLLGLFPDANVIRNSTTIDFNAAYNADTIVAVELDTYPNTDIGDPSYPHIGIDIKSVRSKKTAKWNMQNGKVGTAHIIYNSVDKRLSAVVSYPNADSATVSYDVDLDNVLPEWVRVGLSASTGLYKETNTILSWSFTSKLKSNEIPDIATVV

Row | Structure (SMILES) | composite z-score (Albumin (Bos taurus)) | composite Z-score [1] | composite z-score [2] | composite z-score [3] | composite z-score [4] | composite z-score [5] | composite z-score [6] | composite z-score (Sam68 (KHDRBS1)) | composite z-score [7] | composite z-score [8]
1 | CCOC(=O)C[C@H]1[C@H](OC(=O)c2ccc(C(=O)c3ccccc3)cc2)[C@@H](NC(=O)CC(C)C)c2cc(OCCCO)ccc2N1C(=O)Cc1ccc(OC)cc1 | 0.793 | -0.0147 (inactive) | -0.0377 | 0.075 | 0.139 | 1.26 | 0.563 | 0.698 | -0.612 | 0.142
2 | C=C(/C(=C/C[C@@H](OC(C)=O)c1ccc(CO)o1)c1cc(C(=O)OC)ccc1OC)C(C)C | 0.461 | -0.0662 (inactive) | 0.232 | -0.124 | 0.662 | 1.31 | 0.0806 | 0.561 | 0.0347 | 0.395
3 | COCCOC(=O)N1C(=O)[C@@]2(c3cc(C#CC4(O)CCCCCC4)ccc31)[C@H](C(=O)N1CCN(c3ncccn3)CC1)[C@H]1C(=O)O[C@H](c3ccccc3)[C@H](c3ccccc3)N1[C@@H]2c1ccccc1OCCO | -0.22 | 0.572 (inactive) | 0.22 | -0.0826 | 0.384 | 0.506 | -0.176 | 1.26 | 0.902 | 1.13
4 | COc1cc(C(O)C2C=CC3C(=O)N(Cc4ccccc4)C(=O)C3N2n2cnnc2)cc(OC)c1OC (stereo not given) | 0.578 | -0.0603 (inactive) | 0.401 | 0.202 | 0.686 | 1.1 | 1.01 | 0.462 | -0.141 | 0.458
5 | C=C[C@@H](C)[C@@H](OC(=O)Nc1ccc(SC)cc1)c1ccc(OCCO)cc1 | 0.743 | 0.939 (inactive) | 0.221 | -0.0814 | 0.715 | 1.07 | 0.248 | 0.87 | -0.506 | 1.1
6 | O=C1C2C=CC(C(O)c3ccc4c(c3)OCO4)N(Nc3ccccc3)C2C(=O)N1c1ccccc1 (stereo not given) | 1.01 | 0.348 (inactive) | 0.345 | 0.0247 | 0.468 | 2.43 | 0.247 | 1.29 | -0.0766 | 1.13
7 | COc1ccc(C#Cc2ccc3c(c2)[C@]2(C(=O)N3)[C@H](C(=O)N3CCCCCCC3)[C@H]3C(=O)O[C@H](c4ccccc4)[C@H](c4ccccc4)N3[C@@H]2c2ccc(O)cc2)cc1 | 0.796 | 4.74 (inactive) | 0.888 | 0.0488 | 0.594 | 2.9 | 1.25 | 1.3 | 0.573 | 0.977
8 | Cc1ccc(S[C@]2(C(=O)NCc3ccccc3)CC(=O)N(Cc3cc(C(F)(F)F)cc(C(F)(F)F)c3)[C@@H]2c2ccc(CO)cc2I)cc1 | -0.618 | -0.244 (inactive) | -0.338 | -0.161 | 0.699 | 0.67 | 0.0779 | -0.191 | -1.77 | -1.54
9 | CC(C)CCC[C@@H](C)[C@H]1CC[C@@]2(C)C3=C(CC[C@]12C)[C@@]1(C)CC[C@H](OC(=O)c2ccccc2)C(C)(C)C1CC3 (stereo not given in full) | 0.181 | 0.115 (inactive) | -0.0074 | -0.181 | -0.103 | 0.275 | -0.0606 | 0.248 | 0.418 | 0.115
10 | COCCOC(=O)N1C(=O)[C@@]2(c3cc(C#CCNC(N)=O)ccc31)[C@H](c1ccc(O)cc1)N1[C@H](c3ccccc3)[C@H](c3ccccc3)OC(=O)[C@H]1[C@@H]2C(N)=O | -0.864 | -1.03 (inactive) | -0.443 | -0.198 | -0.394 | -0.157 | -0.38 | -0.344 | -1.52 | -1.03
11 | C=C(CCCC)C(=O)CC[C@H](OC(=O)c1ccccc1-c1ccccc1C(=O)O)c1ccccc1OCCO | 0.0147 | -0.104 (inactive) | -0.104 | -0.189 | 0.693 | 0.043 | 0.61 | 0.203 | 0.277 | -0.496
12 | C[C@@H]1ON(c2ccc(I)cc2)[C@H](c2ccc(OC(=O)OC(C)(C)C)cc2)[C@H]1C(=O)N1C(=O)OC[C@H]1Cc1ccccc1 | 0.578 | 0.0054 (inactive) | -0.0043 | -0.14 | 0.574 | 0.527 | -0.36 | 1.15 | 0.376 | 1.09
13 | C[C@]1(C(=O)NCCN2CCOCC2)c2ccccc2C(=O)N(Cc2cc(F)cc(C(F)(F)F)c2)[C@H]1c1ccc(CO)cc1 | 0.0744 | 0.0652 (inactive) | -0.159 | -0.0928 | 0.773 | 2.18 | 0.535 | 0.692 | -0.841 | 0.828
14 | CC(C)CNC(=O)[C@@]1(C)c2ccccc2C(=O)N(Cc2cc(C(F)(F)F)cc(C(F)(F)F)c2)[C@H]1c1ccc(CO)cc1 | 0.184 | 0.635 (inactive) | -0.242 | -0.111 | 0.72 | 0.79 | -0.205 | 0.108 | -0.307 | 0.0758
15 | CN(C)CCCC[C@@H]1NC(=O)[C@@H]2C[C@H](C(=O)O)[C@H](c3cccc(OCCO)c3)N2C1=O | 0.0812 | 0.627 (inactive) | -0.0914 | -0.116 | 0.198 | 0.491 | -0.0644 | -0.936 | 0.217 | 0.567
16 | COc1ccc([Si](C)(C)[C@H]2[C@H](CC(=O)N3CCC[C@H]3CO)O[C@@]3(C(=O)N(Cc4ccc(N5CCC5=O)cc4)c4ccccc43)[C@@H]2C)cc1 | 0.669 | 0.156 (inactive) | -0.0182 | -0.147 | 0.474 | 2.24 | 0.568 | 1.3 | 1.25 | 1.13
17 | CCCC=C(CCC)[C@@H](NS(=O)(=O)c1cccc2cccnc12)c1ccc(-c2ccccc2)cc1 | 0.723 | 0.339 (inactive) | 0.438 | -0.0581 | 0.666 | 2.88 | 0.0607 | 1.31 | -0.677 | 1.14
18 | CCCCCCCCCCC(O)C1C=CC2C(=O)N(c3ccccc3)C(=O)C2N1Nc1ccccc1F (stereo not given) | 0.524 | -0.105 (inactive) | -0.0242 | -0.171 | 0.208 | 1.5 | 0.344 | 0.233 | -1.13 | 0.17
19 | COc1cc2c(cc1OC)CN(C(=O)[C@@H]1[C@H]3C(=O)O[C@H](c4ccccc4)[C@H](c4ccccc4)N3[C@H](c3ccc(O)cc3)[C@@]13C(=O)Nc1ccc(C#CCCO)cc13)CC2 | 0.571 | 0.37 (inactive) | -0.0699 | -0.113 | 0.606 | 1.08 | 0.78 | 1.13 | 0.481 | 0.754
20 | NCCCCCNC(=O)[C@H]1C[C@H]2C(=O)N[C@@H](Cc3ccccc3)C(=O)N2[C@H]1c1ccc(O)cc1 | 0.819 | 0.491 (inactive) | 0.248 | 0.197 | 0.487 | 1.23 | 1.23 | 1.28 | 0.518 | 1.08
21 | C=C(COC)/C(=C/C[C@@H](OC(C)=O)c1ccc(CO)o1)c1cc(C(=O)OC)ccc1OC | -0.418 | 0.615 (inactive) | -0.0647 | -0.133 | 0.579 | 0.694 | 0.662 | 0.246 | -0.228 | 0.581
22 | C=C/C=C/[C@@H]1C(=C)CN([C@@H](Cc2ccccc2)C(=O)OC)[C@H]1[C@@H](O)Cc1ccccc1 | 0.0797 | 0.3 (inactive) | -0.0343 | -0.115 | 0.311 | 1.07 | 0.137 | 1.09 | 0.177 | 0.861
23 | CCCC=C(CCC)[C@@H](NC(=O)CCc1ccccc1)c1ccc(C(F)(F)F)cc1 | 0.964 | -0.1 (inactive) | 0.265 | -0.0095 | 0.58 | 2.82 | 0.0364 | 1.27 | -0.153 | 1.1
24 | [N-]=[N+]=Nc1ccccc1C[C@]1(C(=O)NCc2ccccc2)COC(c2ccc(OCCCO)cc2)=N1 | 0.784 | -0.135 (inactive) | 0.0945 | -0.0859 | 0.383 | 2.52 | 0.171 | 1.3 | -0.362 | 0.995
25 | C=C(COC)C(=O)CC[C@H](OC(=O)c1cccnc1)c1ccc(CO)o1 | 0.0617 | -0.496 (inactive) | 0.0225 | -0.0569 | 0.317 | -0.22 | -0.237 | 0.558 | 0.686 | 0.695
26 | COCCOC(=O)N1C(=O)[C@@]2(c3cc(C#CCCO)ccc31)[C@H](C(N)=O)[C@H]1C(=O)O[C@H](c3ccccc3)[C@H](c3ccccc3)N1[C@@H]2c1ccc(OCCO)cc1 | 0.489 | 0.206 (inactive) | 0.12 | 0.0248 | 0.354 | 2.21 | 0.667 | 1.29 | 0.618 | 1.15
27 | C=CCC(OC(C)=O)[C@@H]1[C@@H](N(Cc2ccc(-c3cccc(C(F)(F)F)c3)o2)C(=O)c2cccc3ccccc23)c2cc(OCCCO)ccc2N1C(=O)Cc1ccc(OC)cc1 (stereo not given in full) | 0.311 | -0.0798 (inactive) | -0.027 | -0.151 | 0.149 | 0.428 | 0.0827 | -0.323 | 0.0616 | -0.422
